# Several values for one entry are separate records, joined by “and”; a condition that tells them apart may be missing. Equal entries are not always repeated. Where a structure was tested more than once in an assay, its records may differ in their call. Activity calls are given as the source filed them. Rule for the calls: active = hit-call score of the fitted dose curve at least 0.9, where 1 is the maximum; inactive = score below 0.9.
# Target: Hepatocyte nuclear factor 6 (Homo sapiens) (UniProt Q9UBC0)
# Sequence (Q9UBC0 whole entry, looked up): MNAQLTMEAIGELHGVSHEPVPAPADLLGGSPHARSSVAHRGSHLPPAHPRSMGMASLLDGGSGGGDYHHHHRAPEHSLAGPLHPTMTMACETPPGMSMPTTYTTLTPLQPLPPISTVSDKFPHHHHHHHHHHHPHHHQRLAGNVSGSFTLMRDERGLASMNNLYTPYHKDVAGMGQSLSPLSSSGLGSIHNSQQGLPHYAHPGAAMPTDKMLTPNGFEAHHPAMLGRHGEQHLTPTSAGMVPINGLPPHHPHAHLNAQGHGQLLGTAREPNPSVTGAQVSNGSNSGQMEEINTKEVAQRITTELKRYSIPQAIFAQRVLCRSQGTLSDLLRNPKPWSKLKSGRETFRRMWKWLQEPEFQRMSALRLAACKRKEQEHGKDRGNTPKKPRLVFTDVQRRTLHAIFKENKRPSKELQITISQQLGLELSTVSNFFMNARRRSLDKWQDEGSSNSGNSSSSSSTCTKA
# Assay: ATG_HNF6_CIS: Attagene CIS-FACTORIAL HepG2 Assay for human Hepatocyte Nuclear Factor 6 (HNF6) (AID 2282952)
# Conditions: HepG2 Attagene cis-factorial HNF6 reporter transcription; actives raise or lower the signal
# Procedure: ATG_CIS is a cell-based, multiplexed-readout assay that uses HepG2, a human liver cell line, with measurements taken at 24 hours after chemical dosing in a 24-well plate.ATG_HNF6_CIS is one of 52 assay component(s) measured or calculated from the ATG_CIS assay. It is designed to make measurements of mRNA induction, a form of inducible reporter, as detected with fluorescence intensity signals by Reverse transcription polymerase chain reaction (RT-PCR) and Capillary electrophoresis technology.Data from the assay component ATG_HNF6_CIS was analyzed into 1 assay endpoint. This assay endpoint, ATG_HNF6_CIS, was analyzed with bidirectional fitting relative to DMSO as the negative control and baseline of activity. Using a type of inducible reporter, measures of mRNA for gain or loss-of-signal activity can be used to understand the reporter gene at the transcription factor-level as they relate to the gene ONECUT1. Furthermore, this assay endpoint can be referred to as a primary readout, because this assay has produced multiple assay endpoints where this one serves a reporter gene function. To generalize the intended target to other relatable targets, this assay endpoint is annotated to the dna binding intended target family, where the subfamily is homeobox protein.
# Human liver HepG2 cells are transiently transfected with multiple reporter transcription units (MRTUs) in 6-well plates using FuGene 6 reagent (Roche; 3 ml FuGene/1 mg DNA). The MRTU constructs are regulated by a cis-regulating element (promoter). […] A major difference between the CIS and TRANS system is that in CIS activities of endogenous TFs are measured, whereas the TRANS assay evaluates changes in activities of exogenous, chimeric NR-Gal4 proteins. […] At the end of 24 hour incubation, total RNA was isolated using TriZol reagent (Invitrogen). The isolated RNA is then reverse-transcribed using oligo(dT) primer and Mo-MLV reverse transcriptase (Invitrogen) with DNAse I (Ambion) treatment for 30 min. The one-tenth of the produced cDNA was amplified by PCR using Taq DNA polymerase (Invitrogen) and two reporter sequence-specific primers. The PCR products were fluorescently labeled by primer extension with 6-arboxyfluorescein (6-FAM) 5'-labeled reporter sequence-specific primer (2 min at 95 C, 20 s at 68 C and 10 min at 72 C) and these products were digested with 5U of HpaI (New England Biolabs) for 2h at 37 C. The fragments were purified using Qiaquick PCR columns (Qiagen), analyzed on an ABI 3130xL genetic analyzer (Applied Biosystems) with peak positions identified by using a set of X-rhodamine (ROX)-labeled MapMarker1000 molecular weight standards (BioVentures). The raw capillary electrophoresis data was processed using Attagraph software (Attagene).
SMILES,outcome,AC50
CCOCN(C(=O)CCl)c1c(C)cccc1CC,inactive,
OCCOc1ccccc1,inactive,
N#CN,inactive,
CC(C)N(C(=O)COc1nnc(C(F)(F)F)s1)c1ccc(F)cc1,inactive,
O=S(=O)(O)C(F)(F)C(F)(F)C(F)(F)C(F)(F)C(F)(F)C(F)(F)C(F)(F)C(F)(F)F,inactive,24.7 µM (active) and 208 µM (active) and 272 µM (active)
CC(C)(C)C(O)/C(=C\c1ccc(Cl)cc1Cl)n1cncn1 (stereo not given),inactive,
CCOC1Oc2ccc(OS(C)(=O)=O)cc2C1(C)C (stereo not given),inactive,
CCOc1nc(NC)nc(NC(=O)NS(=O)(=O)c2ccccc2C(=O)OC)n1,inactive,
CCCN(CCOc1c(Cl)cc(Cl)cc1Cl)C(=O)n1ccnc1,inactive,
COC(=O)c1ccccc1CS(=O)(=O)NC(=O)Nc1nc(OC)cc(OC)n1,inactive,
CC(C)(C)C(O)C(Oc1ccc(Cl)cc1)n1cncn1 (stereo not given),inactive,
CCC(C)(NC(=O)c1cc(Cl)c(C)c(Cl)c1)C(=O)CCl (stereo not given),inactive,
O=C(O)CCCOc1ccc(Cl)cc1Cl,inactive,
CC(C)OC(=O)Nc1cccc(Cl)c1,inactive,
CN1CSC(=S)N(C)C1,inactive,
ClC1C(Cl)C(Cl)C(Cl)C(Cl)C1Cl (stereo not given),inactive,
CC[C@H](C)[C@H]1O[C@]2(C=C[C@@H]1C)C[C@@H]1C[C@@H](C/C=C(\C)[C@@H](O[C@H]3C[C@H](OC)[C@@H](O[C@H]4C[C@H](OC)[C@@H](O)[C@H](C)O4)[C@H](C)O3)[C@@H](C)/C=C/C=C3\CO[C@@H]4[C@H](O)C(C)=C[C@@H](C(=O)O1)[C@]34O)O2 (tested in a mixture with another compound),inactive,
C[C@H]1[C@H](c2ccc(Cl)cc2)SC(=O)N1C(=O)NC1CCCCC1,inactive,
CNC(=O)CSP(=S)(OC)OC,inactive,
O=C1c2ccccc2C(=O)N1SC(Cl)(Cl)Cl,inactive,

SMILES,outcome,AC50
COP(=O)(OC)OC=C(Cl)Cl,inactive,
C#CCN1C(=O)COc2cc(F)c(N3C(=O)C4=C(CCCC4)C3=O)cc21,inactive,
COC(=O)c1ccccc1S(=O)(=O)NC(=O)N(C)c1nc(C)nc(OC)n1,inactive,
Oc1cc(Cl)ccc1Oc1ccc(Cl)cc1Cl,inactive,
Clc1ccccc1-c1nnc(-c2ccccc2Cl)nn1,inactive,
[2H]C1([2H])[n+]2ccccc2-c2cccc[n+]2C1([2H])[2H],inactive,
O=C(O)COc1ccc(Cl)cc1Cl,inactive,
O=C(O)C(F)(F)C(F)(F)C(F)(F)C(F)(F)C(F)(F)C(F)(F)C(F)(F)F,inactive,
CCC(C)Nc1c([N+](=O)[O-])cc(C(C)(C)C)cc1[N+](=O)[O-] (stereo not given),inactive,
COP(=S)(OC)Oc1ccc(SC)c(C)c1,inactive,
CCS(=O)(=O)c1cccnc1S(=O)(=O)NC(=O)Nc1nc(OC)cc(OC)n1,inactive,
Cc1cc(C)nc(NC(=O)NS(=O)(=O)c2ccccc2C(=O)OC2COC2)n1,inactive,
CC1(C)C(C=C(Cl)Cl)C1C(=O)OC(C#N)c1ccc(F)c(Oc2ccccc2)c1 (stereo not given),inactive,
CNC(=O)/C=C(\C)OP(=O)(OC)OC,inactive,
CCCN(CCC)c1c([N+](=O)[O-])cc(C(F)(F)F)cc1[N+](=O)[O-],inactive,
CNC(=O)Oc1cccc(N=CN(C)C)c1,inactive,
Cc1[nH]c(=O)n(C(C)(C)C)c(=O)c1Cl,inactive,
O=C(NC(=O)c1c(F)cccc1F)Nc1ccc(OC(F)(F)C(F)OC(F)(F)F)c(Cl)c1 (stereo not given),inactive,
CCN(CC)C(=O)SCc1ccc(Cl)cc1,inactive,

# Reference: PubChem BioAssay (EPA / NIEHS)
